KDM4E inh – JMJD2E (human) inhibition. 230,000 tested, 1.6% active. AID 2147. JMJD2E catalytic domain, FDH-coupled NADH fluorescence (FDH is formaldehyde dehydrogenase). B2RXH2. Potency, µM (titrated, usually from 57.1 µM), for inactives: at the top dose activity change, negative = inhibition, usual class: inhibitors; active = well fitted inhibition curve with a large enough effect, not every such curve was filed as active; inconclusive = small, poorly fitted or top-dose-only effect, or another doubt; inactive = no such curve, though single readings can be large or run the other way;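 note: potency is the fitted concentration of half-maximal effect; 0% = wells with enzyme and -100% = buffer wells without enzyme; nearly all actives have a fitted effect of over 50% in size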
Target sequence (B2RXH2 1-337 limits assumed): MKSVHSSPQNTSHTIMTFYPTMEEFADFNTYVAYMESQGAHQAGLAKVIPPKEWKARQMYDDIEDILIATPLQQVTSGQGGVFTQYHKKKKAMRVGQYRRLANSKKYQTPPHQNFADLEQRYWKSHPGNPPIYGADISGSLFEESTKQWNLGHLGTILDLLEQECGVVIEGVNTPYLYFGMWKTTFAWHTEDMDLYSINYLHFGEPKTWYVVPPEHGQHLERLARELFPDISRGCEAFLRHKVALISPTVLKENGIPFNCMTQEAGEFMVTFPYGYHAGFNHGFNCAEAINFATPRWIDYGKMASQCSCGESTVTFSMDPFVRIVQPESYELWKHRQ
Tau ThT inhib – inhibitors of human tau fibril formation, thioflavin T binding. P10636. recombinant tau K18 P301L, heparin-induced fibrillization, ThT fluorescence. Potency, µM (highest dose often 57.4 µM), without a hit: at the top dose activity, negative = inhibition, most hits filed as inhibitors. 270,000 tested, 2.1% active. AID 1460; note: potency is the fitted concentration of half-maximal effect; nearly all actives have a fitted effect of over 55% in size
Target sequence (P10636 561-689 P618L limits assumed): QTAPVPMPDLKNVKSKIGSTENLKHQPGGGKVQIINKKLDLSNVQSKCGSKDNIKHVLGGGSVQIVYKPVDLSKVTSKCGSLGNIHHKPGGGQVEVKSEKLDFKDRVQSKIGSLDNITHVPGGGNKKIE
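Heparin-induced (20 uM) aggregation of recombinant human K18 P301L tau, 15 uM unlabeled with 0.24 uM labeled, pH 7 acetate buffer, 6 hr at 37 C with compound. Fibrils quantified by 30 uM ThT fluorescence after 1 hr ambient incubation.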
Coupling enz – coupling enzyme interference in Giardia aldolase counter-screen | activity change, negative = inhibition, % at 58.2 µM, hits read low | 290,000 tested, 0.67% active | coupling enzyme system counterscreen, AmpLite Red fluorescence | AID 2472; in the data active = activity change below about -30%
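Counterscreen of the coupled detection system alone, without aldolase: glyceraldehyde-3-phosphate coupling enzymes plus AmpLite Red readout. Compounds at 57.5 uM final, 10 min RT preincubation, 20 min RT reaction, fluorescence 525/598 nm.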
Tau fibril FP – blocks human tau fibril formation measured by polarization | P10636 | K18 P301L tau heparin fibrillization, Alexa594 FP, 6 h | Potency, µM (top dose mostly 57.7 µM), inactives show at the top dose activity, negative = inhibition, most hits filed as inhibitors | 280,000 tested, 0.39% active; note: potency is the fitted concentration of half-maximal effect; nearly all actives have a fitted effect of over 55% in size
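Recombinant K18 P301L […], labeled with Alexa 594 at 0.24 uM over 15 uM unlabeled; heparin inducer 20 uM final; 37 C, 6 hr; FP endpoint.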
Sfp inh – Sfp phosphopantetheinyl transferase inhibition; Biochemical Sfp PPTase activity, qHTS; Potency, µM, inactives show largest response in the series, negative = inhibition, most hits filed as inhibitors; 310,000 tested, 3.5% active; AID 1490;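 note: the enzyme is Sfp with the accession as filed and its product quenches rhodamine fluorescence; potency is the fitted concentration of half-maximal effect; 0% = enzyme reaction without inhibitor and -100% = no enzyme wells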
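Step 1, compound plus 15 nM Sfp-PPTase, 15 min, room temperature. Step 2, add rhodamine-CoA (5 uM) and BHQ-2-YbbR (12.5 uM). Step 3, read 525/598 nm fluorescence at 0 and 30 min.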
Tau fluor cs – counter-screen for tau fibril formation inhibitors; tau K18 P301L (four-repeat tau fragment) Alexa594 fluorescence, heparin fibrillization; Potency, µM (series often up to 57.7 µM), for inactives: at the highest dose activity change, negative = decrease; 280,000 tested, 0.93% active; AID 1463; note: potency is the fitted concentration of half-maximal effect; nearly all actives have a fitted effect of over 55% in size
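Human K18 P301L tau (15 uM unlabeled plus 0.24 uM Alexa 594-labeled, final) in 100 mM sodium acetate pH 7 was mixed with compound and 20 uM heparin and incubated 6 hr at 37 C.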
* = called active by the depositor; [ ] = remark or other dose. This is a sample that favours compounds with a hit; in the whole collection about 5.3% have one here. Unless noted, calls come from the whole dose curve; as a rule, active = well fitted curve in the direction sought with a large enough effect; inconclusive = small, poorly fitted or top-dose-only effect, or another doubt; inactive = no such curve, though single readings can be large; an effect the other way counts as inactive or inconclusive. Unless noted, % is set by controls: 0 for no effect and ±100 for the full control effect.

For CCC(CC)c1nnc(NC(=O)CCc2ccc(OC)cc2)s1 the results were Coupling enz 0 and Sfp inh 45µM*.
Screening CCCCC/C=C\C/C=C\CCCCCCCCCC(=O)NC(C)C(=O)O (stereo not given) returned KDM4E inh 4%, Tau ThT inhib -8%, Coupling enz -1, Tau fibril FP 0%, Sfp inh 13% and Tau fluor cs -7%.
For CC(C)(C)c1ccc(OCCSc2nc(-c3cccs3)nc3cc(=O)[nH]n23)cc1 the results were Tau ThT inhib -2%, Tau fibril FP -4% and Tau fluor cs -11%.
Cc1ccc(CNC(=O)Cn2cc(S(=O)(=O)Cc3ccccc3F)c3ccccc32)cc1 was read as Tau ThT inhib -11%, Tau fibril FP -6% and Tau fluor cs inconclusive.
For COc1ccc(CNC(=O)Cn2ncn3nc(-c4cccs4)cc3c2=O)cc1 the results were Tau ThT inhib 5%, Tau fibril FP -1% and Tau fluor cs -7%.
For COc1cccc2c1CCC1=CC(=O)CC[C@@]12C the results were KDM4E inh 4%, Tau ThT inhib -2%, Coupling enz -4, Tau fibril FP 1%, Sfp inh 24% and Tau fluor cs -3%.
`COc1ccc(C2C=C3CNS(=O)(=O)C3CC2OC(=O)c2cccs2)cc1` (stereo not given) gave Coupling enz -1 and Sfp inh -15%.
CCOC(=O)C(CS)NCCN[C@@H](CS)C(=O)OCC (stereo not given in full) was read as Sfp inh 1.6µM*.
CC(=O)NCC(=O)OCc1ccc([N+](=O)[O-])cc1 was read as KDM4E inh 1%, Tau ThT inhib 10%, Coupling enz 3, Tau fibril FP 0%, Sfp inh 5% and Tau fluor cs 5%.
CC(C)N(C(=O)CSc1nc2ccccc2n1-c1ccccc1)C(C)C was read as KDM4E inh 1%, Tau ThT inhib inconclusive, Tau fibril FP 3%, Sfp inh 79µM* and Tau fluor cs -12%.
O=S(=O)(c1cccc(-c2n[nH]c(=S)o2)c1)N1CCOCC1 was read as KDM4E inh -4%, Tau ThT inhib -3%, Coupling enz 6, Tau fibril FP -6%, Sfp inh 25µM* and Tau fluor cs -3%.
Screening Cc1cccc(NC(=S)NCCc2ccccc2)c1C returned Coupling enz -2 and Sfp inh 14%.
`COc1cc2oc(=O)cc(-c3ccc(-c4ccc(O)cc4)cc3)c2c(OC)c1OC` gave Tau ThT inhib inconclusive, Coupling enz 7, Tau fibril FP inconclusive, Sfp inh -24% and Tau fluor cs 10µM*[quencher].
CN1c2ccccc2N(C)C1(C)c1cccc2ccccc12 was read as KDM4E inh inconclusive, Tau ThT inhib 16µM*, Coupling enz -30, Tau fibril FP inconclusive, Sfp inh inconclusive and Tau fluor cs -28%.
For Cn1ccc2cc(NC(=O)Nc3cccnc3)ccc21 the results were KDM4E inh inconclusive, Tau ThT inhib inconclusive, Coupling enz 1, Tau fibril FP inconclusive, Sfp inh -5% and Tau fluor cs 14µM*[quencher].
Screening CCOC(=O)C1CCN(C(=O)c2c(C)nn(-c3ccc(F)cc3)c2-n2cccc2)CC1 returned Tau ThT inhib 1%, Tau fibril FP 5% and Tau fluor cs 0%.
Screening COc1ccc(OCC(=O)NCc2ccc3c(c2)CCN3C(=O)c2cccc(C)c2)cc1 returned Tau ThT inhib -13%, Tau fibril FP 5% and Tau fluor cs -4%.
Screening CCCc1ccc(O)c(N=Cc2cc(Br)cc(OCC)c2O)c1 returned KDM4E inh 16µM*, Tau ThT inhib 14µM*, Coupling enz -5, Tau fibril FP -11%, Sfp inh -13% and Tau fluor cs -23%.
For CC1CC1C(=O)OCC(=O)Nc1ccc(N=Nc2ccccc2)cc1 (stereo not given) the results were KDM4E inh -13%, Tau ThT inhib 7.9µM*, Coupling enz 0, Tau fibril FP inconclusive, Sfp inh -14% and Tau fluor cs inconclusive.
Screening COc1cc2c(cc1OC)[C@H](C)N(CC1C(=O)O[C@@H]3C[C@@]4(C)CCC[C@H](C)[C@@]45OC5[C@H]13)CC2 (stereo not given in full) returned KDM4E inh -16%, Tau ThT inhib inconclusive, Coupling enz -1, Tau fibril FP 7%, Sfp inh 3% and Tau fluor cs -10%.
COc1cccc(/C=N/n2c(-c3cc(C)[nH]n3)n[nH]c2=S)c1 was read as KDM4E inh -5%, Tau ThT inhib -14%, Coupling enz 1, Tau fibril FP 3%, Sfp inh inconclusive and Tau fluor cs -14%.
`O=C(O)Cc1ccc(O)c(O)c1` gave KDM4E inh 25µM*, Tau ThT inhib inconclusive, Coupling enz -4, Tau fibril FP inconclusive, Sfp inh 40µM* and Tau fluor cs -21%.
For CCN(CC)c1ccc(/C=N/NC(=O)c2cccc(S(=O)(=O)Nc3ccccc3OC)c2)c(O)c1 the results were KDM4E inh inconclusive, Tau ThT inhib -13%, Coupling enz -2, Tau fibril FP inconclusive, Sfp inh 20% and Tau fluor cs 7.9µM*[quencher].
CN1/C(=C/C=C(C#N)C#N)C=Cc2ccccc21 was read as KDM4E inh 7%, Tau ThT inhib inconclusive, Coupling enz -3, Tau fibril FP 25µM*, Sfp inh 4% and Tau fluor cs inconclusive.
Screening O=C(CC(c1ccccc1)c1cc(Br)ccc1O)NCC1(c2ccccc2)CCCC1 (stereo not given) returned Tau ThT inhib 0%, Tau fibril FP inconclusive and Tau fluor cs inconclusive.
`CCOc1ccccc1CNC(=O)c1cn(C)c(=O)c2c1c1ccccc1n2C` gave KDM4E inh inconclusive, Tau ThT inhib -13%, Coupling enz -5, Tau fibril FP 11%, Sfp inh 9% and Tau fluor cs -13%.
Screening COC(=O)C1(C)NC(c2ccco2)C2C(=O)N(c3ccc(F)cc3)C(=O)C21 (stereo not given) returned KDM4E inh 1%, Tau ThT inhib -3%, Coupling enz 0, Tau fibril FP -3%, Sfp inh 23% and Tau fluor cs 2%.
`COc1cc2ncnc(Nc3cccc(Br)c3)c2cc1OC` gave KDM4E inh inconclusive, Tau ThT inhib 5%, Coupling enz -10, Tau fibril FP inconclusive, Sfp inh -28% and Tau fluor cs inconclusive.
For Cc1ccc(N=Nc2ccc(C)cc2NC(=O)Nc2ccccc2F)cc1 the results were KDM4E inh 4%, Tau ThT inhib 1.3µM*, Coupling enz 3, Tau fibril FP -9%, Sfp inh -12% and Tau fluor cs inconclusive.
Screening COc1ccc(OCC(=O)N/N=C/C=C/c2ccccc2)cc1 returned KDM4E inh 0%, Tau ThT inhib inconclusive, Coupling enz 4, Tau fibril FP -11%, Sfp inh 7% and Tau fluor cs -10%.
